Among the data in the supplement of paper PMC7556523 are growth inhibition values, retold here.

For test [1], the system named is Sporothrix brasiliensis CBS 133006. Description: growth inhibition relative to untreated control; higher = more growth inhibition (more antifungal activity), active = 80 or more; extreme values may be limits of the assay. The settings on record: 1 µM; 48 h. Put shortly:
(§1)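 Before testing, the reference isolates were kept in brain heart infusion broth with 2% glucose at 36°C for 7 days to give yeast-form cells. These cells, at 1 x 10^5 CFU/ml, received library compounds at a final 1 μM and were held 48 h at 35°C in 5% CO2. Growth was checked by eye under an inverted light microscope and quantified spectrophotometrically in quadruplicate, and the value is percent growth inhibition versus untreated cells.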

Test [2] has as its system Sporothrix schenckii ATCC 32286. Described as above. As to conditions: 1 µM; 48 h. Put shortly: as §1

With `NCC(=O)N1CCn2c(nc(-c3ccccc3)c2Nc2ccc3c(c2)OCO3)C1`, the growth inhibition in test [1] was 0% (inactive); in test [2], 0.5% (inactive).
On to `c1ccc(Oc2ccc(-c3cc(N4CCNCC4)[nH]n3)cc2)cc1`, for which the growth inhibition is 0% (inactive) in test [1] and 4% (inactive) in test [2].
On the same counts, the results for `COc1ccc(-c2onc(C(F)(F)F)c2-c2ccc(Cl)cc2)c(O)c1` are 11.8% (inactive) and 6% (inactive).
On the same counts, the results for `Cc1ccc2nc(Cl)c(CNCc3cccs3)cc2c1` are 0% (inactive) and 2.25% (inactive).
On the same counts, the results for `Cn1ccnc1CNCCS(=O)(=O)c1cccc(Nc2ccc(-c3cccc(F)c3)cn2)c1` are 4.25% (inactive) and 0% (inactive).
Take `CC1CCCN(C(=O)C(C)Nc2cc(Cl)ccc2N2CCOCC2)C1` (stereo not drawn): the growth inhibition is 11.5% (inactive) in test [1] and 0.5% (inactive) in test [2].
For `CN1CCN(S(=O)(=O)c2ccc(-c3ccc4c(Nc5ncc(Cl)cn5)ccnc4c3)cc2)CC1` the same measures were 13% (inactive) and 10.8% (inactive).
On the same counts, the results for `O=C(Nc1nnc(-c2ccc(Cl)s2)o1)c1ccc(Cl)s1` are 27.8% (inactive) and 42% (inactive).
For the compound `COc1ccc(C2=NN(C3CCCCCC3)C(=O)C2(C)C)cc1OCCCCOc1ccc(-c2nn[nH]n2)cc1`, the growth inhibition is 6.25% (inactive) in test [1] and 0% (inactive) in test [2].
Consider `Cc1ncc(-c2ccnc(Nc3ccc(S(C)(=O)=O)cc3)n2)n1C(C)C`, for which the growth inhibition is 37% (inactive) in test [1] and 2.5% (inactive) in test [2].
On the same counts, the results for `CNc1nnc(Sc2cnn(-c3ccccc3)c(=O)c2Cl)s1` are 6% (inactive) and 0% (inactive).
Turning to `Cc1ccc(Oc2ccc(NC(=O)CNc3ccccc3N3CCCC3=O)cc2)cc1`, the growth inhibition in test [1] and in test [2] was 0% (inactive) throughout.
For the compound `CCOc1ccc(-c2nc(NC(=O)CS(=O)(=O)c3ccccc3)sc2C)cc1`, the growth inhibition is 5.25% (inactive) in test [1] and 0.5% (inactive) in test [2].
In the case of `COc1ccccc1CNC(=O)c1cc(C2CC2)nc2c1cnn2C(C)C`, the growth inhibition in test [1] is 27.8% (inactive); in test [2], 0% (inactive).
Consider `CCc1nc2ccc(Cl)cn2c1C(=O)NCc1ccc(N2CCC(c3ccc(OC(F)(F)F)cc3)CC2)cc1`, for which the growth inhibition in test [1] was 10.2% (inactive); in test [2] it was 2.25% (inactive).
On the same counts, the results for `CCN(CC)C(=O)N1CCN(C)CC1` are 4% (inactive) and 1% (inactive).
Take `O=C(c1ccco1)N(CCCn1ccnc1)c1nc2c(Cl)cccc2s1`: the growth inhibition in test [1] was 6% (inactive); in test [2], 10.2% (inactive).
For the compound `O=C(Nc1cccc(Cl)c1)c1cnc(N2CCN(c3ccncc3)CC2)c(Cl)c1`, the growth inhibition was 0.75% (inactive) in test [1] and 1.5% (inactive) in test [2].
As for `C[C@]1(COc2ccc(N3CCC(Oc4ccc(OC(F)(F)F)cc4)CC3)cc2)Cn2cc([N+](=O)[O-])nc2O1`, the figures for the growth inhibition in test [1] and in test [2] were 7.25% (inactive) and 4.5% (inactive), respectively.
On the same counts, the results for `COc1cccc2c(C)nc(N=C(N)N)nc12` are 10% (inactive) and 20.8% (inactive).
For `Nc1ncnc2c1ncn2C[C@@H](O)[C@@H](O)C(=O)O` the same measures were 5% (inactive) and 11.8% (inactive).
For `N#Cc1ccc(-c2cnc(N)c(-c3ccc(C(N)=O)cc3)n2)cc1` the same measures were 3.75% (inactive) and 9% (inactive).
For the compound `Cc1cc(Cl)c(S(=O)(=O)N2CCCC2)cc1OCC(=O)NC1CCCCC1`, the growth inhibition in test [1] is 8% (inactive); in test [2] it was 0% (inactive).
On the same counts, the results for `Clc1cccc(CO[C@H]2CCc3ccccc3[C@@H]2n2ccnn2)c1` are 15.8% (inactive) and 3% (inactive).
On the same counts, the results for `Cc1ccc2[nH]c(C3CCCNC3)c(-c3ccncc3)c2c1` (stereo not drawn) are 19% (inactive) and 7.75% (inactive).
For `Cc1cc(NCC(C)C)c2[nH]nc(-c3ccccc3)c2n1` the same measures were 4.5% (inactive) and 0.75% (inactive).
Consider `CNC(=O)CNc1nc(-c2ccccn2)nc2scc(-c3ccccc3)c12`, for which the growth inhibition in test [1] is 9.5% (inactive); in test [2], 3.75% (inactive).
For `O=C(NC1CC1)c1ccc(N2CCC(Cc3ccccc3)CC2)nc1` the same measures were 6.5% (inactive) and 19.8% (inactive).
Turning to `CC(C)NCC(=O)Nc1cccc(C(=O)Nc2cccc(C(F)(F)F)c2)c1`, the growth inhibition is 11.5% (inactive) in test [1] and 3.75% (inactive) in test [2].
For `FC(F)(F)c1ccc(N(c2cccnc2)C2CCN(c3ccc(C(F)(F)F)cn3)CC2)cc1` the same measures were 0% (inactive) and 0% (inactive).
As to `CCCCc1ccc(NC(=O)Nc2ccc(O[C@H]3CCCC[C@@H]3N(C)c3ccccc3)c(F)c2)cc1`, the growth inhibition in test [1] was 0% (inactive); in test [2] it was 4.25% (inactive).
For `COc1ccc(Cn2cnc3c(-c4ccco4)nc(Cl)nc32)cc1` the same measures were 15.8% (inactive) and 17.8% (inactive).
Turning to `CC1(C)Cc2c(c(N3CCOCC3)nc3snc(Br)c23)CO1`, the growth inhibition is 4.5% (inactive) in test [1] and 6.5% (inactive) in test [2].
As for `COc1cc(C2=NCCN2)ccc1-n1cc(-c2cccc(C3=NCCN3)c2)nn1`, the growth inhibition in test [1] is 18.5% (inactive); in test [2] it was 5.5% (inactive).
As for `O=C(C1CCN(c2cc(-n3cccc3)ncn2)CC1)N1CCc2ccccc2C1`, the growth inhibition in test [1] is 6% (inactive); in test [2] it was 10.2% (inactive).
On the same counts, the results for `OC[C@H]1O[C@@H](n2c3ccc(Cl)cc3c3c(-c4cc5ccccc5o4)ncnc32)C(O)[C@H]1O` (stereo partly drawn) are 10.8% (inactive) and 18.8% (inactive).
`Cc1nc(-c2ccccn2)nc(N2CCC(Cc3ccccc3)C2)c1Cl` (stereo not drawn): the values for the growth inhibition in test [1] and in test [2] were 63% (inactive) and 13% (inactive), respectively.
For `O=C(Nc1ccnc(-c2cccnc2)n1)c1cc(C(F)(F)F)cc(C(F)(F)F)c1`, the values for the growth inhibition in test [1] and in test [2] were 2.5% (inactive) and 0% (inactive), respectively.
`CN(C)CCNC(=O)N1CCCN(c2ncnc3cc(-c4ccccc4)sc23)CC1`: the figures for the growth inhibition in test [1] and in test [2] were 10.5% (inactive) and 13.2% (inactive), respectively.
`CCOc1ccc(-c2nc(CNCCc3ccc(F)cc3)cs2)cc1`: the growth inhibition is 3.75% (inactive) in test [1] and 15.5% (inactive) in test [2].
Regarding `O=C1[C@@H](Oc2ccccc2)[C@@H](c2ccc(Cl)cc2)N1CCn1cnc2c(NCc3ccccc3)ncnc21`, the growth inhibition in test [1] is 14% (inactive); in test [2], 17.8% (inactive).
`O=[N+]([O-])c1cn2c(n1)OC[C@@H](OCc1ccc(OC(F)(F)F)cc1)C2`: the growth inhibition was 9% (inactive) in test [1] and 10.2% (inactive) in test [2].
As for `O=S(=O)(c1ccc(Cl)cc1)N1CCN(C(=S)NCc2ccco2)CC1`, the growth inhibition is 0% (inactive) in test [1] and 12% (inactive) in test [2].
For `COc1ccc(-c2nc(-c3cccc(NC(=O)Cc4ccc(F)cc4)c3)no2)cc1OC` the same measures were 6.25% (inactive) and 4% (inactive).
On the same counts, the results for `Cc1nc(-c2ccccn2)nc(NCCc2ccc(S(C)(=O)=O)cc2)c1Cl` are 13% (inactive) and 0% (inactive).
For `CNC(=O)C1Cc2ccccc2N1C(=O)Cc1ccc(F)cc1` (stereo not drawn) the same measures were 32.2% (inactive) and 3.25% (inactive).
For the compound `c1ccc(-c2nc(NC3CCCCC3)cc(C3CC3)n2)nc1`, the growth inhibition was 16.8% (inactive) in test [1] and 38.2% (inactive) in test [2].
Turning to `FC(F)(F)c1cccc(-c2nc3c(NCc4ccncc4)nccc3[nH]2)c1`, the growth inhibition in test [1] was 38% (inactive); in test [2], 4% (inactive).
On the same counts, the results for `CCCCS(=O)(=O)Nc1ccc2cnn(C)c2c1` are 4.75% (inactive) and 1.75% (inactive).
For `CC(C)C(C(=O)Nc1ccc(S(=O)(=O)N(C)C)cc1)c1ccc(Cl)cc1` (stereo not drawn) the same measures were 17.5% (inactive) and 0.5% (inactive).
For `O=C(Nc1ccc(C(F)(F)F)c(C(F)(F)F)c1)c1cc(Cl)ccc1O`, the results for the growth inhibition in test [1] and in test [2] were 92.5% (active) and 62% (inactive), respectively.
For `CCc1ccccc1-n1c(C)cn2c3c(=O)n(C(C(=O)OC)C(C)C)c(=O)n(C)c3nc12` (stereo not drawn) the same measures were 15.8% (inactive) and 0% (inactive).
On the same counts, the results for `FC(F)(F)c1cc(NCCc2ccccc2)nc(-c2ccccn2)n1` are 10% (inactive) and 9.75% (inactive).
On the same counts, the results for `O=C(NCCc1ccccc1)c1cc(-c2cccnc2)cnc1NCC1CC1` are 0% (inactive) and 0% (inactive).
`CCc1nc2ccccc2n1CC(O)COc1cc(C)ccc1Cl` (stereo not drawn): the growth inhibition in test [1] was 1.25% (inactive); in test [2], 11% (inactive).
For the compound `COc1ccc(C2CC(c3cccs3)=NN2C(=O)c2ccco2)cc1OC` (stereo not drawn), the growth inhibition in test [1] is 0% (inactive); in test [2], 18.8% (inactive).
On to `CCCn1c(CNc2ccccc2O)nc2ccccc21`, for which the values for the growth inhibition in test [1] and in test [2] were 11.2% (inactive) and 13.2% (inactive), respectively.
Turning to `COc1ccc(Oc2ccc([C@@H](C)N(C)c3ncc4c(N)nc(N)nc4n3)cc2)cc1`, the growth inhibition in test [1] was 5.75% (inactive); in test [2], 4.25% (inactive).
For `c1ccc(Oc2ccc(-c3cc(CN4CCOCC4)[nH]n3)cc2)cc1` the same measures were 2.25% (inactive) and 5.75% (inactive).
As to `COc1cc(C2=NCCN2)cc2cc(-c3ccc(C4=NCCN4)cc3)oc12`, the growth inhibition in test [1] is 17% (inactive); in test [2] it was 4.25% (inactive).
`CCN(CC)CCCN1CCN(C(=O)c2cccc(-c3noc(C(F)(F)F)n3)c2)CC1`: the growth inhibition in test [1] is 25% (inactive); in test [2] it was 0% (inactive).
For `Nc1nccc2ccc(Oc3ccncc3)cc12`, the growth inhibition in test [1] was 9.25% (inactive); in test [2], 14.2% (inactive).
For `OCc1ccc(-c2cncc(Nc3cccc(Cl)c3)c2)cc1`, the growth inhibition in test [1] is 25.5% (inactive); in test [2], 6.75% (inactive).
Take `CC(C)(C)OC(=O)N1CCN(c2nccc(-c3ccc(-c4ccc(Cl)cc4)s3)n2)CC1`: the growth inhibition in test [1] was 8% (inactive); in test [2], 1% (inactive).
Consider `c1ccc(Oc2ccc(-c3cncc(-c4ccc5[nH]ccc5c4)n3)cc2)cc1`, for which the growth inhibition is 8% (inactive) in test [1] and 12.5% (inactive) in test [2].
On the same counts, the results for `CC(=O)N1CCc2cc3nc(C)cc(C)c3cc21` are 4% (inactive) and 0% (inactive).
For the compound `CN1CCC(NCc2cccc(-c3ccc(S(=O)(=O)NCc4ccccc4)cc3)c2)CC1`, the growth inhibition in test [1] is 8% (inactive); in test [2], 13.5% (inactive).
On to `Cc1cc(C)cc(COc2ccc3c(C)c(CCC(=O)O)c(=O)oc3c2C)c1`, for which the growth inhibition in test [1] is 3.75% (inactive); in test [2] it was 1.5% (inactive).
For `COc1cncc(-c2cncc(N3CCN(c4ccncc4)CC3)n2)c1` the same measures were 34.2% (inactive) and 0% (inactive).
On the same counts, the results for `COc1cccc(OCC(=O)c2ccc(Br)cc2)c1` are 16% (inactive) and 22% (inactive).
For `COc1cc(C(F)(F)F)nc2ccc(C)c(N)c12` the same measures were 6.75% (inactive) and 14.5% (inactive).
In the case of `CCOC(=O)c1cc(-c2csc(Nc3c(C)cc(C)cc3C)n2)on1`, the growth inhibition was 10.5% (inactive) in test [1] and 3.75% (inactive) in test [2].
For `CCc1c(C)nc(-n2nc(C)cc2NC(=O)c2ccccc2SC)[nH]c1=O`, the growth inhibition in test [1] is 93.5% (active); in test [2], 76.8% (inactive).
On to `CC(=O)OCC1OC([S-])C(OC(C)=O)C(OC(C)=O)C1OC(C)=O.CCP(CC)CC.[Au+]` (stereo not drawn), for which the growth inhibition was 25.5% (inactive) in test [1] and 55% (inactive) in test [2].
